{"source": "the supplement of paper PMC8728848", "binders": {"B1": {"name": "GS7807F-bth-514-18-514 (Bacteroides thetaiotaomicron) (protein)", "chain": "AGSCTGNFEEYNTNQFQIHEADPSTLMKSMIETIVNIQQNDSQMMDQMVGQLGGYLTCANVWSGTNFGTFNQSDAWNAGPWNTNFEKIYGNFFQIQEATNESGHYYAFARMIRAITMLRVADCYGPMPYSQVKKGNFYVAYDTEEQVYKNIMEDFASAANVLYNYYKDTNGNAPLASNDPVFSGNYANWARLANSMRLRVAIRISTAYPEMAKENAEAAASHEAGLIEANNDNAMMDCGSQTNPYQLAAVSWGDLRVNANIVDYMNGYGDPRMSKYFNHSTFTGHTQEYVGMRSGEDGFAKSDVAGYSIPAITGTSKLLVFCAAETAFLRAEGKLKNWSVGNKSAKEYYEEGIKLSMEQYGTTMPDNYLTNTEKPTVSHNNDPRGHAYTISNTVAVAWNDNNEEENLQRIITQKWIANYPLGLEAWAEYRRTGYPELYPCIDNLSPSGVDSKRGMRRLRFPYTEVQNNHSNYQQGVSYLKNGGPDNEATDLSWGKTN"}}, "test_in_all_cases": "glycan array binding signal (z-score within array); higher = stronger binding", "conditions_in_all_cases": "glycan notation: IUPAC condensed, linker removed", "key": {"[1]": {"molecular_target": "Fuc(a1-2)Gal(b1-3)GalNAc(b1-3)Gal(a1-4)Gal(b1-4)Glc", "procedure,_shortened": "(§1)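 Glycan array binding is given as a within-array Z-score, which can be read as non-binding when negative. The arrays, 3228 of them, came from the Consortium for Functional Glycomics database and were retained only where the protein sequence was available. Z-scores were averaged across arrays of the same protein sequence at different concentrations or buffers and across linkers.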"}, "[2]": {"molecular_target": "Fuc(a1-2)Gal(b1-3)GlcNAc(b1-3)[Gal(b1-4)GlcNAc(b1-6)]Gal(b1-4)Glc", "procedure,_shortened": "as §1"}, "[3]": {"molecular_target": "Fuc(a1-2)Gal(b1-4)GlcNAc(b1-2)Man", "procedure,_shortened": "as §1"}, "[4]": {"molecular_target": "Fuc(a1-2)Gal(b1-4)[Fuc(a1-3)]GlcNAc(b1-2)[Fuc(a1-2)Gal(b1-4)[Fuc(a1-3)]GlcNAc(b1-4)]Man(a1-3)[Fuc(a1-2)Gal(b1-4)[Fuc(a1-3)]GlcNAc(b1-2)Man(a1-6)]Man(b1-4)GlcNAc(b1-4)GlcNAc", "procedure,_shortened": "as §1"}, "[5]": {"molecular_target": "Fuc(a1-2)Gal(b1-4)[Fuc(a1-3)]GlcNAc(b1-3)[Neu5Ac(a2-6)Gal(b1-4)GlcNAc(b1-6)]Gal(b1-4)Glc", "procedure,_shortened": "as §1"}, "[6]": {"molecular_target": "Fuc(a1-2)Gal6S(b1-3)GlcNAc6S", "procedure,_shortened": "as §1"}, "[7]": {"molecular_target": "Fuc(a1-2)[Gal(a1-3)]Gal(b1-3)GlcNAc(b1-2)Man(a1-3)[Fuc(a1-2)[Gal(a1-3)]Gal(b1-3)GlcNAc(b1-2)Man(a1-6)]Man(b1-4)GlcNAc(b1-4)GlcNAc", "procedure,_shortened": "as §1"}, "[8]": {"molecular_target": "Fuc(a1-2)[Gal(a1-3)]Gal(b1-4)GlcNAc(b1-2)Man", "procedure,_shortened": "as §1"}, "[9]": {"molecular_target": "Fuc(a1-2)[GalNAc(a1-3)]Gal(b1-3)GlcNAc(b1-6)GalNAc", "procedure,_shortened": "as §1"}, "[10]": {"molecular_target": "Fuc(a1-2)[GalNAc(b1-3)]Gal", "procedure,_shortened": "as §1"}, "[11]": {"molecular_target": "Fuc(a1-3)[Gal(b1-4)]GlcNAc(b1-2)Man", "procedure,_shortened": "as §1"}, "[12]": {"molecular_target": "Fuc(a1-3)[Gal(b1-4)]GlcNAc(b1-6)GalNAc", "procedure,_shortened": "as §1"}, "Gal(a1-2)Gal": {"molecular_target": "Gal(a1-2)Gal", "procedure,_shortened": "as §1"}, "Gal(a1-3)Gal(b1-3)GlcNAc": {"molecular_target": "Gal(a1-3)Gal(b1-3)GlcNAc", "procedure,_shortened": "as §1"}, "Gal(a1-4)Gal(b1-4)GlcNAc": {"molecular_target": "Gal(a1-4)Gal(b1-4)GlcNAc", "procedure,_shortened": "as §1"}, "[13]": {"molecular_target": "Gal(b1-3)GalNAc(b1-4)Gal(b1-4)Glc", "procedure,_shortened": "as §1"}, "[14]": {"molecular_target": "Gal(b1-3)GalNAc(b1-4)[Neu5Ac(a2-3)]Gal(b1-4)Glc", "procedure,_shortened": "as §1"}, "[15]": {"molecular_target": "Gal(b1-3)GlcNAc(b1-2)Man(a1-3)[Gal(b1-3)GlcNAc(b1-2)Man(a1-6)]Man(b1-4)GlcNAc(b1-4)[Fuc(a1-6)]GlcNAc", "procedure,_shortened": "as §1"}, "[16]": {"molecular_target": "Gal(b1-3)GlcNAc(b1-6)[Gal(b1-3)]GalNAc", "procedure,_shortened": "as §1"}, "Gal(b1-3)GlcNAc6S": {"molecular_target": "Gal(b1-3)GlcNAc6S", "procedure,_shortened": "as §1"}, "[17]": {"molecular_target": "Gal(b1-4)GlcNAc(b1-2)Man(a1-3)Man(b1-4)GlcNAc(b1-4)GlcNAc", "procedure,_shortened": "as §1"}, "[18]": {"molecular_target": "Gal(b1-4)GlcNAc(b1-3)Gal(b1-4)GlcNAc(b1-3)Gal(b1-4)GlcNAc(b1-2)[Gal(b1-4)GlcNAc(b1-3)Gal(b1-4)GlcNAc(b1-3)Gal(b1-4)GlcNAc(b1-6)]Man(a1-6)[Gal(b1-4)GlcNAc(b1-3)Gal(b1-4)GlcNAc(b1-3)Gal(b1-4)GlcNAc(b1-2)Man(a1-3)]Man(b1-4)GlcNAc(b1-4)[Fuc(a1-6)]GlcNAc", "procedure,_shortened": "as §1"}, "[19]": {"molecular_target": "Gal(b1-4)GlcNAc(b1-3)Gal(b1-4)GlcNAc(b1-3)Gal(b1-4)GlcNAc(b1-3)Gal(b1-4)GlcNAc(b1-3)Gal(b1-4)GlcNAc(b1-2)Man(a1-3)[Gal(b1-4)GlcNAc(b1-3)Gal(b1-4)GlcNAc(b1-3)Gal(b1-4)GlcNAc(b1-3)Gal(b1-4)GlcNAc(b1-3)Gal(b1-4)GlcNAc(b1-2)Man(a1-6)]Man(b1-4)GlcNAc(b1-4)GlcNAc", "procedure,_shortened": "as §1"}, "[20]": {"molecular_target": "Gal(b1-4)GlcNAc(b1-3)Gal(b1-4)GlcNAc(b1-3)Gal(b1-4)GlcNAc(b1-3)Gal(b1-4)GlcNAc(b1-3)Gal(b1-4)GlcNAc(b1-3)Gal(b1-4)GlcNAc(b1-2)Man(a1-3)[Gal(b1-4)GlcNAc(b1-3)Gal(b1-4)GlcNAc(b1-3)Gal(b1-4)GlcNAc(b1-3)Gal(b1-4)GlcNAc(b1-3)Gal(b1-4)GlcNAc(b1-3)Gal(b1-4)GlcNAc(b1-2)Man(a1-6)]Man(b1-4)GlcNAc(b1-4)GlcNAc", "procedure,_shortened": "as §1"}, "[21]": {"molecular_target": "Gal(b1-4)GlcNAc(b1-3)Gal(b1-4)GlcNAc(b1-3)[Gal(b1-4)GlcNAc(b1-3)Gal(b1-4)GlcNAc(b1-6)]GalNAc", "procedure,_shortened": "as §1"}, "[22]": {"molecular_target": "Gal(b1-4)GlcNAc(b1-3)[Fuc(a1-3)GlcNAc(b1-6)]Gal(b1-4)Glc", "procedure,_shortened": "as §1"}, "[23]": {"molecular_target": "Gal(b1-4)GlcNAc(b1-6)[Gal(b1-4)GlcNAc(b1-3)]GalNAc", "procedure,_shortened": "as §1"}, "Gal3S(b1-4)Glc": {"molecular_target": "Gal3S(b1-4)Glc", "procedure,_shortened": "as §1"}, "[24]": {"molecular_target": "Gal3S(b1-4)[Fuc(a1-3)]Glc6S", "procedure,_shortened": "as §1"}, "Gal6S(b1-4)GlcNAc": {"molecular_target": "Gal6S(b1-4)GlcNAc", "procedure,_shortened": "as §1"}}, "note": "About 410 targets per protein were measured; listed, in parts, are those with the strongest signals and a random draw of the rest.", "data": [{"binder": "B1", "values": [{"measurement": "glycan array binding signal (z-score)", "setting": "[1]", "value": -0.883}, {"measurement": "glycan array binding signal (z-score)", "setting": "[2]", "value": -0.372}, {"measurement": "glycan array binding signal (z-score)", "setting": "[3]", "value": -0.353}, {"measurement": "glycan array binding signal (z-score)", "setting": "[4]", "value": -0.286}, {"measurement": "glycan array binding signal (z-score)", "setting": "[5]", "value": -0.798}, {"measurement": "glycan array binding signal (z-score)", "setting": "[6]", "value": -0.358}, {"measurement": "glycan array binding signal (z-score)", "setting": "[7]", "value": 0.454}, {"measurement": "glycan array binding signal (z-score)", "setting": "[8]", "value": -0.295}, {"measurement": "glycan array binding signal (z-score)", "setting": "[9]", "value": -0.854}, {"measurement": "glycan array binding signal (z-score)", "setting": "[10]", "value": 3.2}, {"measurement": "glycan array binding signal (z-score)", "setting": "[11]", "value": -0.562}, {"measurement": "glycan array binding signal (z-score)", "setting": "[12]", "value": -0.328}, {"measurement": "glycan array binding signal (z-score)", "setting": "Gal(a1-2)Gal", "value": -0.45}, {"measurement": "glycan array binding signal (z-score)", "setting": "Gal(a1-3)Gal(b1-3)GlcNAc", "value": 0.018}, {"measurement": "glycan array binding signal (z-score)", "setting": "Gal(a1-4)Gal(b1-4)GlcNAc", "value": 0.384}, {"measurement": "glycan array binding signal (z-score)", "setting": "[13]", "value": 0.212}, {"measurement": "glycan array binding signal (z-score)", "setting": "[14]", "value": 3.23}, {"measurement": "glycan array binding signal (z-score)", "setting": "[15]", "value": 0.491}, {"measurement": "glycan array binding signal (z-score)", "setting": "[16]", "value": 1.38}, {"measurement": "glycan array binding signal (z-score)", "setting": "Gal(b1-3)GlcNAc6S", "value": 2.12}, {"measurement": "glycan array binding signal (z-score)", "setting": "[17]", "value": 0.202}, {"measurement": "glycan array binding signal (z-score)", "setting": "[18]", "value": 3.25}, {"measurement": "glycan array binding signal (z-score)", "setting": "[19]", "value": 4.26}, {"measurement": "glycan array binding signal (z-score)", "setting": "[20]", "value": 3.26}, {"measurement": "glycan array binding signal (z-score)", "setting": "[21]", "value": 3.96}, {"measurement": "glycan array binding signal (z-score)", "setting": "[22]", "value": 1.53}, {"measurement": "glycan array binding signal (z-score)", "setting": "[23]", "value": 0.25}, {"measurement": "glycan array binding signal (z-score)", "setting": "Gal3S(b1-4)Glc", "value": 0.164}, {"measurement": "glycan array binding signal (z-score)", "setting": "[24]", "value": 3.48}, {"measurement": "glycan array binding signal (z-score)", "setting": "Gal6S(b1-4)GlcNAc", "value": 0.547}]}]}
